# Assay outcomes: PubChem, several laboratories
# Hits are enriched below; roughly 2% of the tested compounds scored in any of these assays.
# Fh CTSL1 inh: cathepsin L1 inhibition, PFM18AAP counter-screen; recombinant F. hepatica cathepsin L1, Z-Leu-Arg-MCA fluorescence; inhibition, % at 5.96 µM; hit rate 0.49% among 300,000;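 active means inhibition above the mean of all tested compounds plus 3 SD, set per screening campaign, cut at about 17% in these data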;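 further: 0% = plate median of test compound wells and 100% = 1 µM Z-Phe-Ala-diazomethylketone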
# NALP1 yeast inh: blocks the NALP1 inflammasome reconstituted in yeast; inhibition, % at 10 µM; hit rate 0.61% among 280,000; S. cerevisiae NALP1/ASC/caspase-1 growth, X-gal OD620, 72 h; in the data active means inhibition mostly above about 24%, no sharp cut-off; inactive means mostly below about 32%
# APOBEC3A inh: human APOBEC3A DNA deaminase inhibition; P31941; recombinant A3A, FAM/TAMRA ssDNA deamination fluorescence; inhibition, % at 20 µM; hit rate 0.41% among 330,000; AID 493011;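 active means at least 40% inhibition at 20 µM here, with at most 30% in a related deaminase screen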;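 further: plate controls were A3A with DMSO for no effect and wells lacking A3A enzyme for full effect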
# Target sequence (P31941 whole entry, looked up): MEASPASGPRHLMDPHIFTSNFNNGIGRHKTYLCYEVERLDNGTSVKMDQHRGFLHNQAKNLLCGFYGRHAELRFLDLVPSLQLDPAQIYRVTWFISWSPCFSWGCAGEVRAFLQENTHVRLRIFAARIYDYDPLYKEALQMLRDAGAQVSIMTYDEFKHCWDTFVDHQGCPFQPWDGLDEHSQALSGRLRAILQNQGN
# APOBEC3G inh: inhibitors of human APOBEC3G DNA deaminase; Q9HC16; recombinant A3G, ssDNA deamination FAM/TAMRA fluorescence; inhibition, % at 20 µM; hit rate 0.28% among 330,000; AID 493012;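 active means inhibition of at least 40% at 20 µM, with no more than 30% in the related APOBEC3A deaminase screen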;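 further: plate controls were DMSO wells with A3G for no effect and wells lacking A3G enzyme for full effect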
# Target sequence (Q9HC16 whole entry, looked up): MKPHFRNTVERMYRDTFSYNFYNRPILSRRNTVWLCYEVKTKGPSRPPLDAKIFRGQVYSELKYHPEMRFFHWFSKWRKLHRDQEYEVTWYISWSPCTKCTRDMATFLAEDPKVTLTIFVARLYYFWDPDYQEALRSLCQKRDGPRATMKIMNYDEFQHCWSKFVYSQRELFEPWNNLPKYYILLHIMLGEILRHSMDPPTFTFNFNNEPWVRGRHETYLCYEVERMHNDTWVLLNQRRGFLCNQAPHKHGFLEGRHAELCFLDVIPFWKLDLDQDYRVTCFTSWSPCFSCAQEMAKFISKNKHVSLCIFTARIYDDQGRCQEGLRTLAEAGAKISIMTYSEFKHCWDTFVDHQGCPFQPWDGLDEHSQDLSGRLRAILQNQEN
# HGIII-sPLA2 inh: Inhibits HGIII-sPLA2 liposome hydrolysis, primary screen; hit rate 0.56% among 370,000; Q9NZ20; inhibition, % at 12.2 µM; AID 743126; QFRET BODIPY PC-A2 liposome hydrolysis, fluorescence;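 active means inhibition above mean plus 3 SD of compounds lying within the high and low control bounds, cut at about 19% in these data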;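 further: 0% = median of test compound wells and 100% = no enzyme DMSO wells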
# A3A conf: confirmation of human APOBEC3A DNA deaminase inhibitors; inhibition, % at 20 µM; AID 493151; hit rate 63% among 1,400; shares compounds with APOBEC3A inh; recombinant A3A, ssDNA deaminase UDG fluorescence assay;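 active means inhibition reaching a set limit, 80% of the first screen's cutoff, at 20 µM in any replicate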;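 further: plate controls were DMSO wells with A3A for no effect and wells lacking A3A enzyme for full effect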
# UDG A3A counter: inhibits UDG, flagging false APOBEC3A inhibitors; shares compounds with APOBEC3A inh; 1,000 tested, under 10 active; UDG counterscreen, FAM/TAMRA uracil oligo fluorescence; inhibition, % at 20 µM; call rule not given here
# * marks the source's active call; other numbers are inactive results; · = no result shown.
SMILES,Fh CTSL1 inh,NALP1 yeast inh,APOBEC3A inh,APOBEC3G inh,HGIII-sPLA2 inh,A3A conf,UDG A3A counter
CCN(CC)C(=O)c1ncn(C)c1C(=O)N(CC)CC,·,·,51*,28,5,64*,-3
CCOC(=O)C1=C(C)Nc2sc(C(=O)c3ccc(F)cc3)c(N)c2C1c1ccc(C(=O)OC)cc1 (centres undefined),-2,24,76*,-3,-11,-10,-1
CC(C)CN1C(=O)[C@@]2(CC(=O)N(C)C2c2ccccc2)c2cc(-n3cc(-c4ccccc4)nn3)ccc21 (some centres undefined),·,·,·,·,7,·,·
COC/C=C/C1=CC2=CC(=O)C(C)(OC(=O)c3ccco3)C(=O)C2=CO1 (centres undefined),-4,1,58*,26,·,60*,·
OCCNC1=NCCN1,-2,4,56*,18,2,76*,1
CC(C)[C@H](NC(=O)OC(C)(C)C)C(=O)N1CCC(Oc2cccnc2)CC1,·,·,·,·,3,·,·
COc1ccc(C(=O)NCCN2C(=O)C3C4C=CC(C4)C3C2=O)cc1OC (centres undefined),·,·,·,·,1,·,·
C=CCn1c(O)c(N=Nc2ccccc2O)c2ccccc21,·,·,1,-1,4,·,·
CC(NC(=O)C(=O)N1CCOCC1)C(c1cccs1)N1CCN(c2ccccc2F)CC1 (centres undefined),1,5,-1,2,5,·,·
COc1ccc(C)cc1NC(=O)CSc1nnc(-c2n[nH]c3c2CCC3)n1N,·,·,·,·,4,·,·
CCc1noc(C)c1C(=O)NNC(=O)c1cc(OC)cc(OC)c1,·,·,3,0,13,·,·
COc1ccc(C2OCCNC3C2C(=O)N(Cc2ccc(OC)cc2OC)C3Cc2ccccc2)cc1 (centres undefined),·,·,·,·,3,·,·
Nc1nnc(SCC(=O)N2CCN(Cc3ccccc3)CC2)s1,11,9,64*,20,10,24,·
CCC1=[N+](C)c2cccc3cccc(c23)N1C,3,-5,65*,22,12,78*,-3
C[n+]1ccc(C(=O)Nc2ccccc2Cl)cc1,-7,8,73*,14,1,69*,-2
O=C(NCCOc1ccccc1)c1ncn[nH]1,5,6,76*,21,0,52*,-3
COC(=O)[C@H]1C[C@@]2(c3ccccc3)c3ccccc3N(S(=O)(=O)c3ccccc3)[C@H]2N1,·,·,·,·,7,·,·
O=C1N=C(N2CCOCC2)S/C1=C/c1cccs1,8,16,71*,-1,10,-2,-3
COc1cc(/C=N/NC(N)=S)ccc1OCc1ccc(C)cc1,15,-3,-3,-9,18,·,·
CN1CCCN(S(=O)(=O)c2ccccc2)CC1,0,0,67*,17,2,61*,-2
Cc1ccccc1NC(=O)NNC(=O)CCc1ccccc1,-1,10,41*,0,2,-1,·
CCn1c(=N)c(S(=O)(=O)c2ccc(C)cc2)cc2c(=O)n3ccccc3nc21,-7,-29,1,-1,3,·,·
O=C(CN(c1ccccn1)S(=O)(=O)c1ccccc1)N/N=C/c1cccc([N+](=O)[O-])c1,0,18,44*,4,0,15,·
Cc1ccc(NC(=O)CN(c2ccccc2F)S(C)(=O)=O)cc1,-4,-1,52*,3,4,-2,·
CCN(C(=O)c1ccco1)c1nnc(-c2ccc(OC)cc2)s1,-3,64,-2,-2,-3,·,·
SMILES,Fh CTSL1 inh,NALP1 yeast inh,APOBEC3A inh,APOBEC3G inh,HGIII-sPLA2 inh,A3A conf,UDG A3A counter
O=C(c1cccs1)C1CCN(c2ncnc3sccc23)CC1,·,·,·,·,-5,·,·
COC(=O)Cn1cc(/C=C/c2cc[n+](C)cc2)c2ccccc21,0,26,66*,25,-16,67*,0
S=c1[nH]c(-c2ccccc2)cn1/N=C/c1ccccc1Br,1,3,-7,-3,6,·,·
CCn1c(/C=C/c2cc[n+](C)cc2)nc2ccccc21,2,4,53*,11,-2,47*,·
Cc1cccc(C(=O)Nc2nnc(SCC(=O)Nc3ccc4c(c3)oc3ccccc34)s2)c1,-3,21,81*,14,8,84*,-2
CN1CC[n+]2c(CN3C(=O)c4ccccc4C3=O)csc21,3,3,51*,27,10,79*,5
CC[N+](C)(CC)CC(=O)OCC1C(C)C=C(C)CC1C (centres undefined),-1,10,73*,22,18,82*,3
Clc1ccc(-n2c(SCc3cccc4ccccc34)nnc2-c2cccnc2)cc1,·,·,·,·,-11,·,·
CC(C)=CCCC1=CCC2C(=O)NNC(=O)C2C1 (centres undefined),0,8,58*,-7,0,-1,2
O=C1CC(c2ccco2)CC(O)=C1C=Nc1cc(Cl)ccc1O (centres undefined),3,24,55*,29,10,54*,·
Cc1c(NC(=O)c2ncn[nH]2)cccc1-c1nc2ccccc2s1,0,16,75*,25,-22,72*,3
CC(C)C[C@H]1COc2c(Cl)cccc2S(=O)(=O)N1,·,·,·,·,1,·,·
COCCCNC(=S)NCCc1ccc(F)cc1,4,-5,-4,-7,11,·,·
CCOc1ccc(Oc2c(Cl)c(Br)nn(Cc3cccc4ccccc34)c2=O)cc1,·,·,·,·,4,·,·
Nc1cc(=O)n(Cc2ccccc2)c(N)c1C(=O)NCc1ccccc1,·,·,·,·,-2,·,·
C[C@@H]1COc2cc(Br)ccc2S(=O)(=O)N1Cc1cn(CCC2OCCCO2)nn1,·,·,·,·,9,·,·
CCc1c(-c2ccc(Br)cc2)ncn1Cc1cccc(-c2ccccc2)c1,·,·,·,·,-3,·,·
Cn1c(SCC(=O)NCCN2CCCCC2)nc2cccnc21,·,·,·,·,1,·,·
CC(=O)c1ccccc1NS(=O)(=O)c1cccc2nsnc12,-19,5,41*,8,-1,29*,2
CCCc1nc2sc3c(SCC(=O)NCc4ccco4)ncnc3c2c2c1CCC2,0,-9,54*,26,-4,42*,-3
CCN(CC)CC#CCC(O)(c1ccccc1)c1ccccc1,-3,22,4,-8,-17,·,·
CC(C)CN1C(=O)[C@@]2(CC(=O)N(C)C2c2ccccc2)c2cc(-n3cc(CCc4ccccc4)nn3)ccc21 (some centres undefined),·,·,·,·,7,·,·
CC[N+]1=CN(c2ccccc2)C(C)=CC1(C)C,3,17,61*,24,4,28,·
O=C(NCCc1ccccc1)OCc1cn(Cc2cc(F)ccc2F)nn1,·,·,·,·,5,·,·
